From PubChem BioAssay (NCATS)
Inconclusive results are not listed. Active and inactive are the calls of the source. Unless noted, calls follow the shape of the dose curve; as a rule, active = well fitted curve in the direction sought with a large enough effect; inconclusive = small, poorly fitted or top-dose-only effect, or another doubt; inactive = no such curve, though single readings can be large; an effect the other way counts as inactive or inconclusive.

Experiments:
[1] = qHTS for inhibitors of adenylyl cyclases using a fission yeast platform: a pilot screen against the NCATS LOPAC library (AID 1347410);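 also: plate controls were DMSO vehicle for no effect and DPI positive control for full effect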
Procedure, shortened: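 S. pombe CHP2027 (AC9-GNAS-PDE4D2) carrying PKA-repressed fbp1-GFP, incubated 18 h at 30C in EMM with LOPAC compounds at up to 57 uM. GFP gain-of-signal read by laser scanning cytometry; DMSO negative control.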

[2] = target: Calcium and integrin-binding protein 1 (Homo sapiens) (UniProt Q99828); experiment: Primary qHTS for Identification of Calcium Integrin Binding Protein 1 (CIB1) Competitor (AID 1508620);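 also: GST tagged CIB1 binding a fluorescein labelled alphaIIb integrin peptide tracer; top concentration of the series differs between compounds; % is scaled to controls: 0 for no effect and ±100 for the full control effect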
Chain of Calcium and integrin-binding protein 1 (Homo sapiens) (Q99828 whole entry, looked up): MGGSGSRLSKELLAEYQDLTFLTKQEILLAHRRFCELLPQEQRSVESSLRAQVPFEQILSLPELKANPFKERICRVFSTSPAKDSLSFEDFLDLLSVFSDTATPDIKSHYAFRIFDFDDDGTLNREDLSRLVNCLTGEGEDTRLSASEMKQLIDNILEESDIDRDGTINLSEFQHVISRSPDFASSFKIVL
Procedure, shortened: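 CIB1-GST (1 uM final) and compound incubated 15 min at room temperature before adding FITC-alphaIIb peptide tracer (100 nM final). Competition for binding read by fluorescence polarization (ex 480, em 540) after another 15 min at room temperature.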

[3] = target: Cytochrome P450 2C9 (Homo sapiens) (UniProt P11712); experiment: Cytochrome P450 family 2 subfamily C member 9 (CYP2C9) small molecule antagonists: luciferase biochemical (cell-free) qHTS assay (AID 1645842; active = well fitted curve in the direction sought with a large enough effect in the repeat runs; an effect the other way counts as inactive or inconclusive; also: nearly all actives have a fitted effect of over 55% in size; also: potency is read from the fitted curve at half-maximal effect)
Chain of Cytochrome P450 2C9 (Homo sapiens) (P11712 whole entry, looked up): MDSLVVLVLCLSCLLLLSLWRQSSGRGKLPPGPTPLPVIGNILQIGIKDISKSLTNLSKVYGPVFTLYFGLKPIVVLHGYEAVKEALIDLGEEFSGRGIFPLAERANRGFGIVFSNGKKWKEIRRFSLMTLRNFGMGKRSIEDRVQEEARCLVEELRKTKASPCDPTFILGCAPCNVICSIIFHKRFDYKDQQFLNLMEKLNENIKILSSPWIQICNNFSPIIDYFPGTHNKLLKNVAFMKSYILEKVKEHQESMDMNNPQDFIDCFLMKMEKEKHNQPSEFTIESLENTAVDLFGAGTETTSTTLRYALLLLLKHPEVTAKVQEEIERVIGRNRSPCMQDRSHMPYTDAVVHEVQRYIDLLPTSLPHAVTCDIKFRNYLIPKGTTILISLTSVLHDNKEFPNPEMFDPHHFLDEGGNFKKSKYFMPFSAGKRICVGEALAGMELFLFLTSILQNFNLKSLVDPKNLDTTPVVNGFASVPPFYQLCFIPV
Procedure, shortened: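 Luminescence, after 20 min with luciferin detection reagent, reflected CYP2C9 turnover during a 1 h NADPH-driven reaction at 37C. Enzyme-substrate mix contained 0.4% bovine serum albumin and was preincubated with compound 10 min at room temperature.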

Papain (Carica papaya) = Papain (Carica papaya) (UniProt P00784); experiment: Primary qHTS assay for inhibitors of the protease papain (AID 1645873);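 also: papain turnover of Z-FR-AMC read as the AMC fluorescence gain over 10 min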; also: potency is read from the fitted curve at half-maximal effect
Chain of Papain (Carica papaya) (P00784 whole entry, looked up): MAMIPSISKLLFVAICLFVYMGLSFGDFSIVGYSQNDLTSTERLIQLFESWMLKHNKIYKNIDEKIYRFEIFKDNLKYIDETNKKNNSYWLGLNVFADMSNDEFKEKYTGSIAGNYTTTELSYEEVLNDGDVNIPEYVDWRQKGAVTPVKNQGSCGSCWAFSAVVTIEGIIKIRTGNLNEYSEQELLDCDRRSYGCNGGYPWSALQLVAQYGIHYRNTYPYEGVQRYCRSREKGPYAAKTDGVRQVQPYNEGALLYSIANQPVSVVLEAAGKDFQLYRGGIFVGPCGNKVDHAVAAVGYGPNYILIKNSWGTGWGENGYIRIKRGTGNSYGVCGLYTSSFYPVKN

[4] = target: Calcium and integrin-binding protein 1 (Homo sapiens) (UniProt Q99828); experiment: Validation qHTS for Identification of Calcium Integrin Binding protein 1 (CIB1) Competitor (AID 1508618); also: % is scaled to controls: 0 for no effect and ±100 for the full control effect
Procedure, shortened: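 Fluorescence polarization with 1 uM CIB1-GST and 100 nM FITC-alphaIIb peptide in HEPES pH 7.4, NaCl, 5 mM CaCl2, Tween20. Compounds at up to 114 uM final, preincubated with protein 15 min; read after 15 min more at RT.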

[5] = Primary qHTS for small molecule stabilizers of the endoplasmic reticulum resident proteome: Secreted ER Calcium Modulated Protein (SERCaMP) assay (AID 1508630); also: % is scaled to controls: 0 for no effect and ±100 for the full control effect
Procedure, shortened: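 GLuc-SERCaMP-expressing SH-SY5Y cells, pretreated 16 h with compound, are challenged with thapsigargin to empty ER calcium stores; after 4 h, coelenterazine is added directly to the medium and luminescence is imaged.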

[6] = target: Cytochrome P450 2D6 (Homo sapiens) (UniProt P10635); experiment: Cytochrome P450 family 2 subfamily D member 6 (CYP2D6) small molecule antagonists: luciferase biochemical (cell-free) qHTS assay (AID 1645840; active = well fitted curve in the direction sought with a large enough effect in the repeat runs; an effect the other way counts as inactive or inconclusive; also: nearly all actives have a fitted effect of over 55% in size; also: potency is read from the fitted curve at half-maximal effect)
Chain of Cytochrome P450 2D6 (Homo sapiens) (P10635 whole entry, looked up): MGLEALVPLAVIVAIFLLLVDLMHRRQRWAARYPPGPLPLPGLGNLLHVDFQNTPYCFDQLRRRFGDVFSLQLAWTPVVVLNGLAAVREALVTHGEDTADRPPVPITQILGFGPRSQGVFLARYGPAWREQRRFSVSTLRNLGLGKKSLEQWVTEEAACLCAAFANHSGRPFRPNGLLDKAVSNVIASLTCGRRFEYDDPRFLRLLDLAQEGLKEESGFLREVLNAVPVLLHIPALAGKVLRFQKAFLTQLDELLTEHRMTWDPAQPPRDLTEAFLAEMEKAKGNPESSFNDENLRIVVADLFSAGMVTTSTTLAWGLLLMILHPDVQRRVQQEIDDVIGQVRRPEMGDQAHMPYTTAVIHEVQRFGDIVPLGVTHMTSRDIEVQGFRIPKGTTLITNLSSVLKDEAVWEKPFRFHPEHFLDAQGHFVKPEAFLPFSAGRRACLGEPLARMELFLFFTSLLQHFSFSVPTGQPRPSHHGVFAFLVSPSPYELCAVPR
Procedure, shortened: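 P450-Glo luminescent screen: recombinant CYP2D6 enzyme–proluciferin substrate mix preincubated with compound 10 min at room temperature, then NADPH regeneration added for 1 h at room temperature. Detection reagent added for 20 min; luciferin light read as relative luminescence units.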

[7] = target: Protein phosphatase 1D (Homo sapiens) (UniProt O15297); experiment: RapidFire Mass Spectrometry qHTS Assay for Modulators of WT P53-Induced Phosphatase 1 (WIP1) (AID 1347424);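 also: amount of dephosphorylated VEPPL-S-QETFS peptide product formed by WIP1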; also: potency is read from the fitted curve at half-maximal effect
Chain of Protein phosphatase 1D (Homo sapiens) (O15297 whole entry, looked up): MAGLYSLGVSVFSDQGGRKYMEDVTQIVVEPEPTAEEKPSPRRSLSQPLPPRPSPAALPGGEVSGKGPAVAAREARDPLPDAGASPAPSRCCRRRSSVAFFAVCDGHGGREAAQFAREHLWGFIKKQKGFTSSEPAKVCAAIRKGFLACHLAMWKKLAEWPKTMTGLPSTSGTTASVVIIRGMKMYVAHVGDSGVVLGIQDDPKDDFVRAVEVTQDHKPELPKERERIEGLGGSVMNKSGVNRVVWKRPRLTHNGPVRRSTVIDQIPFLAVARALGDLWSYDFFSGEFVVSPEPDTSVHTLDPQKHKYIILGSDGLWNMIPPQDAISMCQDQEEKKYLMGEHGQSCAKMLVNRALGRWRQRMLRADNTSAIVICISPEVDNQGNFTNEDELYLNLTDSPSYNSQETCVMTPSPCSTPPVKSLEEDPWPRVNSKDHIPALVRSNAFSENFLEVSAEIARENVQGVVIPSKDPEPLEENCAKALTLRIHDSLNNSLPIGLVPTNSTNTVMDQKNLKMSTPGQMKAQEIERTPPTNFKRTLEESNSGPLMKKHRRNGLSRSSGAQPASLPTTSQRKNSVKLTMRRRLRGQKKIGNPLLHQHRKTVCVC
Procedure, shortened: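 10 nM WIP1 + cpd, 1 h RT; + 2 uM VEPPL-pS-QETFS, 5 min RT; stop 0.5% formic acid; labelled product standard 1 uM; RapidFire MS. Buffer 50 mM Tris pH 7.5, 30 mM MgCl2, 1 mM TCEP.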

[8] = target: Protein phosphatase 1D (Homo sapiens) (UniProt O15297); experiment: Rhodamine-PBP qHTS Assay for Modulators of WT P53-Induced Phosphatase 1 (WIP1) (AID 1347425); also: % of control where 0% means no effect
Procedure, shortened: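 WIP1 (5 nM final) was preincubated with compound for 1 hour at room temperature. It then dephosphorylated 10 uM VEPPL-pS-QETFS peptide in Tris-HCl pH 7.5 with 30 mM MgCl2. Released Pi was detected by 10 uM Rh-PBP fluorescence (ex 525/em 598 nm) read at 1-min intervals for 11 min, as delta f1 - f0.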

[9] = Primary qHTS for inhibitors of La Crosse Virus (LACV) - induced cell death in SH-SY5Y cells (AID 1508616);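 also: top concentration of the series differs between compounds; 0% = infected DMSO wells and 100% = uninfected DMSO wells; higher means more rescue of cells from virus-induced death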
Procedure, shortened: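 SH-SY5Y cells (6000/well) plated 24 h, then given compounds by pin transfer and LACV at 0.01 MOI for 6 days at 37C. Viability measured by ATPLite luminescence, normalized to infected DMSO and uninfected DMSO.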

[10] = Confirmatory qHTS for small molecule stabilizers of the endoplasmic reticulum resident proteome: Secreted ER Calcium Modulated Protein (SERCaMP) assay (AID 1508628); also: series mostly up to about 76 µM; % is scaled to controls: 0 for no effect and ±100 for the full control effect; nearly all actives have a fitted effect of over 40% in size
Procedure, shortened: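 SH-SY5Y cells stably expressing GLuc-SERCaMP, treated 16 h with compound (primary 1.53, 7.67, 38.3 uM; confirmation 11 concentrations, up to 76.6 uM), then 100 nM thapsigargin for 4 h. Secreted Gaussia luciferase in medium read by coelenterazine luminescence.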

[11] = Cell Viability qHTS for small molecule stabilizers of the endoplasmic reticulum resident proteome (AID 1508629); settings: cell viability counter-screen, 100 nM thapsigargin for final 4 h;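 also: human SH-SY5Y neuroblastoma cells carrying the GLuc-SERCaMP reporter; compound exposure about 46 h in total before the viability read; % is scaled to controls: 0 for no effect and ±100 for the full control effect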
[12] = target: Calcium and integrin-binding protein 1 (Homo sapiens) (UniProt Q99828); experiment: Confirmatory qHTS for Identification of Calcium Integrin Binding Protein 1 (CIB1) Competitor (AID 1508617); settings: CIB1 binding competition assay, biochemical qHTS; also: potency is read from the fitted curve at half-maximal effect; nearly all actives have a fitted effect of over 65% in size
Procedure, shortened: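 FP competition: CIB1-GST (1 uM final) in 5 mM HEPES pH 7.4, 125 mM NaCl, 5 mM CaCl2, 0.01% Tween20 preincubated 15 min RT with compounds (up to 114 uM), then FITC-alphaIIb peptide (100 nM), 15 min RT; Ex 480/Em 540.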

[13] = A High-Content qHTS Against Drug Library for the Identification of Small Molecules that Inhibit DYT1 Early Onset Primary Dystonia-Associated Cell Pathology (AID 1645839; calls by dose curve; also: series mostly up to about 46 µM)
Procedure, shortened: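 In this high-content image screen, delE TorsinA mislocalization in inducible Flp-In 293 cells is scored as %pathology, with cell count serving as the counterscreen. Compound exposure lasts 48 h under tetracycline induction in reduced-serum medium.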

CCN(CC)CCCCNc1ncc2cc(-c3c(Cl)cccc3Cl)c(NC(=O)NC(C)(C)C)nc2n1
inactive: outcome [1] | Potency [2]
active: Potency [3] 19 µM | Potency (Papain (Carica papaya)) 28.2 µM

CCNC(=O)[C@H]1O[C@@H](n2cnc3c(N)nc(NCCc4ccc(CCC(=O)O)cc4)nc32)[C@H](O)C1O (stereo partly specified)
inactive: outcome [1] | Potency (Papain (Carica papaya))

COCCOc1cc2nc[nH]c(=O)c2cc1OCCOC
inactive: outcome [1] | Potency (Papain (Carica papaya))

CC[C@H]1OC(=O)[C@H](C)[C@@H](O[C@H]2C[C@@](C)(OC)[C@@H](O)[C@H](C)O2)[C@H](C)[C@@H](O[C@@H]2O[C@H](C)C[C@H](NC)[C@H]2O)[C@](C)(O)C[C@@H](C)CN(C)[C@H](C)[C@@H](O)[C@]1(C)O
inactive: outcome [1] | outcome [4] | Potency (Papain (Carica papaya))

O=C(CCc1ccncc1)NNC(=O)N1Cc2ccccc2Oc2ccc(Cl)cc21
inactive: outcome [1] | outcome [4] | Potency (Papain (Carica papaya))

COCCOc1cc2ncnc(Cl)c2cc1OCCOC
inactive: outcome [1] | Potency (Papain (Carica papaya))

O=C(NOCC1CC1)c1cc(Br)c(F)c(F)c1Nc1ccc(I)cc1Cl
inactive: outcome [1] | outcome [4] | Potency (Papain (Carica papaya))

N[C@H](CCCP(=O)(O)O)C(=O)O
inactive: outcome [1] | Potency [5] | Potency (Papain (Carica papaya))

CCCCCCCCCCCCCCCCCCN(CCCCCCCCCCCCCCCCCC)CCCN(CCO)CCO
inactive: outcome [1] | outcome [4] | Potency (Papain (Carica papaya))

CO[C@H]1O[C@@H]2O[C@]3(C)CC[C@@H]4[C@@H](C)CC[C@H]([C@H]1C)[C@]24OO3
inactive: outcome [1] | outcome [4] | Potency (Papain (Carica papaya))

COC(=O)C1=C(C)NC(C)=C(C(=O)OC)C1c1cccc(NC(=O)NCCCN2CCC(c3cccc(OC)c3)CC2)c1
active: Potency [6] 4.25 µM | Potency [3] 1.69 µM
inactive: outcome [1] | Potency [2] | Potency (Papain (Carica papaya))

CN(C)c1ccc(N=NS(=O)(=O)O)cc1
inactive: Potency [7] | outcome [8] | Potency [9] | Potency [10] | max response [11] 4.58%
active: Potency [6] 2.37 µM | Potency [3] 0.728 µM

Nc1ccc(O)c([N+](=O)[O-])c1
inactive: Potency [9] | Potency [13]
active: Potency [7] 35.5 µM | Potency [12] 50.1 µM | Potency [6] 32.9 µM | Potency [3] 21.8 µM

COC(=O)C1=C(C)NC(C)=C(C(=O)OCC(C)C)C1c1ccccc1[N+](=O)[O-] (stereo unspecified)
inactive: Potency [7] | outcome [8] | Potency [9] | Potency [2]

O=C(O)c1cc(O)c(O)c(O)c1
inactive: Potency [7] | outcome [8] | Potency [9] | Potency [2] | Potency [13] | Potency [6] | Potency [3]

Nc1ccc(C(=O)O)c(O)c1
inactive: Potency [7] | outcome [8] | Potency [9] | Potency [2] | Potency [13] | Potency [6] | Potency [3]

CC(C)(C)c1nnc(NS(=O)(=O)c2ccc(N)cc2)s1
inactive: Potency [7] | Potency [9] | Potency [2] | Potency [5] | Potency [13] | Potency [6] | Potency [3]
